Test results reported in PubChem BioAssay (Tox21).
Inconclusive results are not listed. Activity calls are given as the source filed them. Calls follow the shape of the dose curve; as a rule, active = well fitted curve in the direction sought with a large enough effect in the repeat runs; inconclusive = weak or mixed curves; inactive = no such curve, though single readings can be large; an effect the other way counts as inactive or inconclusive.

Assays:
[1] = qHTS RealTime-Glo MT Cell Viability Assay in HepG2 cells - 8 hour (AID 1224873); also: nearly all actives have a fitted effect of over 55% in size
Outline: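 HepG2 cells mixed with RealTime-Glo MT reagents (NanoLuc plus cell-permeant prosubstrate) were seeded at 600 cells/well, incubated 5 h at 37 C/5% CO2, then pinned with compounds in DMSO; nonlytic luminescence tracked viability during 40 h treatment.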

[2] = A CellTox Green Cytotoxicity Assay to monitor cytotoxicity in HEK293 cells - 24 hour (AID 1224875); also: series mostly up to about 77 µM; nearly all actives have a fitted effect of over 45% in size
Outline: (§1)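 Each value comes from one timepoint of a single continuous run in which HEK293 cells with CellTox Green were exposed to compound for up to 40 h at 37 C, dye fluorescence rising with cell death.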

[3] = A CellTox Green Cytotoxicity Assay to monitor cytotoxicity in HepG2 cells - 16 hour (AID 1224876); also: nearly all actives have a fitted effect of over 45% in size
Outline: (§2)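 Continuous culture of HepG2 cells with a membrane-impermeant DNA dye; rising fluorescence marks dead cells. Compound exposure lasted up to 40 h at 37 C, with reads every 8 h from 0 h.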

[4] = A CellTox Green Cytotoxicity Assay to monitor cytotoxicity in HepG2 cells - 24 hour (AID 1224878); also: nearly all actives have a fitted effect of over 45% in size
Outline: as §2

[5] = qHTS RealTime-Glo MT Cell Viability Assay in HEK293 cells - 0 hour (AID 1224880); also: top concentration of the series differs between compounds; nearly all actives have a fitted effect of over 45% in size
Outline: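 qHTS format; HEK293 cells with NanoLuc/prosubstrate reagent, 37 C/5% CO2 for 5 h pre-dosing; compounds 23 nL in DMSO; luminescence at each time point reflects viable cells.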

[6] = A CellTox Green Cytotoxicity Assay to monitor cytotoxicity in HEK293 cells - 32 hour (AID 1224881); also: nearly all actives have a fitted effect of over 40% in size
Outline: as §1

[7] = A CellTox Green Cytotoxicity Assay to monitor cytotoxicity in HepG2 cells - 40 hour (AID 1224879); also: nearly all actives have a fitted effect of over 40% in size
Outline: as §2

[8] = A CellTox Green Cytotoxicity Assay to monitor cytotoxicity in HepG2 cells - 0 hour (AID 1224882); also: nearly all actives have a fitted effect of over 35% in size
Outline: as §2

[9] = qHTS RealTime-Glo MT Cell Viability Assay in HepG2 cells - 32 hour (AID 1224877); also: nearly all actives have a fitted effect of over 55% in size
Outline: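 Cells + NanoLuc/prosubstrate dispensed (600 cells/well) → 5 h at 37 C/5% CO2 → compounds in DMSO transferred → 40 h incubation at 37 C, luminescence read at 0, 8, 16, 24, 32, 40 h.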

Measured: Potency

COc1ccc2c(c1OC)C(=O)O[C@@H]2[C@H]1c2c(cc3c(c2OC)OCO3)CCN1C
not listed: [7] | [8] | [9]
inactive: all other assays above

CC(C(=O)O)c1ccc2c(c1)CC(=O)c1ccccc1S2 (stereo not drawn)
not listed: [9]
inactive: all other assays above

CC(=O)c1sc(C)nc1C
inactive: [1] | [2] | [5] | [8]

CC(C)(C)NC(N)=O
not listed: [2] | [4]
inactive: all other assays above

Cc1ccccc1C(=O)Nc1ccc(C(=O)N2CCCC(N(C)C)c3ccccc32)cc1 (stereo not drawn)
not listed: [4] | [7]
inactive: all other assays above

C=C(C)C(=O)OCC(C)(C)COC(=O)C(=C)C
not listed: [4] | [9]
inactive: all other assays above

CC(C)(C)c1n[nH]c(=S)n(N)c1=O
inactive: all assays above

C=Cc1ccccn1
not listed: [6]
inactive: all other assays above

COCCOCCOCCOCCOCCO
not listed: [6]
inactive: all other assays above

C#CC(C)N(C)C(=O)Nc1ccc(Cl)cc1 (stereo not drawn)
not listed: [7]
inactive: all other assays above

CC1COc2ccccc2N1 (stereo not drawn)
not listed: [6] | [8] | [9]
inactive: all other assays above

Cc1ccc2c(c1)OCC(=O)CO2
not listed: [7]
inactive: all other assays above

CCCCOCCOC(=O)COc1nc(Cl)c(Cl)cc1Cl
not listed: [1] | [9]
inactive: all other assays above

O=C1c2cccc3c2[C@H](CCC3)CN1[C@@H]1CN2CCC1CC2
not listed: [4] | [6]
inactive: all other assays above

Nc1nnc(-c2cccc(Cl)c2Cl)c(N)n1
inactive: [2] | [3] | [4] | [7] | [8]

CC(S)C(=O)NCC(=O)O (stereo not drawn)
not listed: [2] | [6]
inactive: all other assays above

COc1ccc2nc(SCc3ncc(C)c(OC)c3C)[nH]c2c1
not listed: [2] | [4]
inactive: all other assays above

Nc1cccc(O)c1
not listed: [4]
inactive: all other assays above

CCN(CC)CC(=O)Nc1c(C)cccc1C
not listed: [5] | [6] | [7]
inactive: all other assays above
